Positions count from the first letter of the chain named.
Columns and labels:
Assay in all cases: protein-binding microarray (PBM); PBM: ~300 nM protein, 6 mM HEPES pH 7.8, 80 mM KCl, 0.5 mM EDTA, 0.5 mM EGTA, 6% glycerol, 35 ng/ul poly-dIdC, 1% milk, 1 h, room temperature; Ap Aiptasia and Nv Nematostella (sea anemones) / Co Capsaspora / Aq Amphimedon (sponge) / Dm Drosophila / Hu human; RHD is the Rel homology domain; high values mean tight binding
Conditions in all cases: dsDNA, one strand shown
[1] = target: T1, GST-Nv-NF-kB (Cys allele) (Nematostella vectensis, UniProt E5G601 2-411)
T1 sequence: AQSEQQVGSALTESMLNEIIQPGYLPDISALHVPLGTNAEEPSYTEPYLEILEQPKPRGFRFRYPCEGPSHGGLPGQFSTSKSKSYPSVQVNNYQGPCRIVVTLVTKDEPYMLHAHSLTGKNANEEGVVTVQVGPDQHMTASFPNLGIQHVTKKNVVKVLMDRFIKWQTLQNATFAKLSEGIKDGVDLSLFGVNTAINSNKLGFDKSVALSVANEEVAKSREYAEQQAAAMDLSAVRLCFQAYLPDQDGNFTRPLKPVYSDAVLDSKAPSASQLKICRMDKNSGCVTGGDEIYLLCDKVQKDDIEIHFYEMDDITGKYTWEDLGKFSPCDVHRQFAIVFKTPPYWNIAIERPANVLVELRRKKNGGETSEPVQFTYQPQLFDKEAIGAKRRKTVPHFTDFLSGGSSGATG

[2] = target: T2, GST-Nv-NF-kB (Ser allele) (Nematostella vectensis, UniProt A7UNT2 2-411)
T2 sequence: T1 sequence with Q21R, C66S, S207N, E215Q, V217A, E225K, A268E, D399E

GST-Co-NF-kB = target: T3, GST-Co-NF-kB (Capsaspora owczarzaki, UniProt F1ARL5 200-546)
T3 sequence: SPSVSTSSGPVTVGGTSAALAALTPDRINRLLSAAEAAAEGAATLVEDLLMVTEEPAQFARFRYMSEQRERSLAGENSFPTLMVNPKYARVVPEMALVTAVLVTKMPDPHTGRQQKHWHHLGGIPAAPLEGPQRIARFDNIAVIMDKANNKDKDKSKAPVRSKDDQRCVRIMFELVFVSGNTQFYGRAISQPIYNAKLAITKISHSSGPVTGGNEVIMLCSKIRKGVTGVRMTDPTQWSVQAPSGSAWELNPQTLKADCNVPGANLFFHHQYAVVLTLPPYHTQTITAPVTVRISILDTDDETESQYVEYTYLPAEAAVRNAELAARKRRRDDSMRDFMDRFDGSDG

GST-Aq-NF-kB = target: T4, GST-Aq-NF-kB (Amphimedon queenslandica, UniProt A9Y5G7 2-389)
T4 sequence: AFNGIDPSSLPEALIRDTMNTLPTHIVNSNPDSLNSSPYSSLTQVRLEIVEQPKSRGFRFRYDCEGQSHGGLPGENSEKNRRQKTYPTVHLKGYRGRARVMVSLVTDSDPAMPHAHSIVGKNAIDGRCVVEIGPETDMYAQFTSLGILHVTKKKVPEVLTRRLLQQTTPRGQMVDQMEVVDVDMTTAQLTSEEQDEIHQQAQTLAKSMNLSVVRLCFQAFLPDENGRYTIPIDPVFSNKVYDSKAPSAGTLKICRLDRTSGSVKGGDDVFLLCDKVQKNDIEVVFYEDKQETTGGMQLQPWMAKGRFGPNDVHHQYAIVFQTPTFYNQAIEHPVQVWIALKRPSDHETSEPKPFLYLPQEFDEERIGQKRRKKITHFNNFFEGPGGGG

GST-Hu-p50 = GST-Hu-p50 (Homo sapiens, UniProt P19838 7-356)
GST-Dm-Relish = target: T5, GST-Dm-Relish (Drosophila melanogaster, UniProt Q94527 99-473)
T5 sequence: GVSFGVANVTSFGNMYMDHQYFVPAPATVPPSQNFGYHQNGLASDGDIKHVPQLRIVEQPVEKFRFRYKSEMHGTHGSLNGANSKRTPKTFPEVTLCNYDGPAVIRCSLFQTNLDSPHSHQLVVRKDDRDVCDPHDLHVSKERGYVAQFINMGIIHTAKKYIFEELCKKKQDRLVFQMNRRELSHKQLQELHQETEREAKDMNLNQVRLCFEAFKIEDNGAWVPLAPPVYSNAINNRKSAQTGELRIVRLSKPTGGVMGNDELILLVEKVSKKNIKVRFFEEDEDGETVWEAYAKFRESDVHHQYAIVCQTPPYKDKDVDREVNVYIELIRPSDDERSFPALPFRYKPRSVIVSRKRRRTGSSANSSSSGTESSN

GST-Ap-NF-kB RHD = target: T6, GST-Ap-NF-kB RHD (Exaiptasia pallida (Aiptasia), UniProt A0A913YAJ5 2-422)
T6 sequence: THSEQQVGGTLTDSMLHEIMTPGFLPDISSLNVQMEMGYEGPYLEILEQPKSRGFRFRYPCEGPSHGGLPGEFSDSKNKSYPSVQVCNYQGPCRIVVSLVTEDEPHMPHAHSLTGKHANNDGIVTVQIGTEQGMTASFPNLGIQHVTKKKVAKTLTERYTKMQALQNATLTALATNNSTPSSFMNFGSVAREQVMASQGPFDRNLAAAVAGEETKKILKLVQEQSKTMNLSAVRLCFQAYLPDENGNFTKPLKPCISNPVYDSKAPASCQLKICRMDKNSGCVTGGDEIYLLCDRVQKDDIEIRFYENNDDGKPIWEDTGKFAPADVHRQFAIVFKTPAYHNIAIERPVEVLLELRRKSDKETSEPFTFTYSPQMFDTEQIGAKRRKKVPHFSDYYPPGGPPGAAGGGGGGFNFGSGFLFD

GST-Hu-p50, sequence (P19838 7-356): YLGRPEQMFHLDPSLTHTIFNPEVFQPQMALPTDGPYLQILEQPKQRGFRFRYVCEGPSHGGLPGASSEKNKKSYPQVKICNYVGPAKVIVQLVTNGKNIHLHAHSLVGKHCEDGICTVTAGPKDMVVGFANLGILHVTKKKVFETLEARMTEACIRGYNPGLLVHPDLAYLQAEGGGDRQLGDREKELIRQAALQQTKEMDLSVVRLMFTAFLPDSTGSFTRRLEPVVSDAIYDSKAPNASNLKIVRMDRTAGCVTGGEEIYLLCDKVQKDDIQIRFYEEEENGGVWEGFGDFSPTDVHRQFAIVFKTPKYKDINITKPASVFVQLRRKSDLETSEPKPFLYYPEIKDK

Sequence | binding signal [1] | binding signal [2] | binding signal (GST-Co-NF-kB) | binding signal (GST-Aq-NF-kB) | binding signal (GST-Hu-p50) | binding signal (GST-Dm-Relish) | binding signal (GST-Ap-NF-kB RHD)
CCGATTAACATCATAATGGGAAATGATGTTAATCGGGTCTTGATTCGCTTGACGCTGCTG | 2.83 z-score | 2.35 z-score | 1.93 z-score | 1.68 z-score | 2.18 z-score | – | –
CCGATTAACATCAAAGTGGGAAATGATGTTAATCGGGTCTTGATTCGCTTGACGCTGCTG | 3.3 z-score | 2.91 z-score | 2.54 z-score | 1.64 z-score | 2.09 z-score | – | –
CCGATTAACATCAGGAAATTCCATGATGTTAATCGGGTCTTGATTCGCTTGACGCTGCTG | 1.06 z-score | – | – | 3.91 z-score | 1.1 z-score | 1.68 z-score | –
CCGATTAACATCATTCCCGGAAATGATGTTAATCGGGTCTTGATTCGCTTGACGCTGCTG | 3.35 z-score | 2.61 z-score | 2.37 z-score | 2.67 z-score | 1.79 z-score | 1.05 z-score | –
CCGATTAACATCACCCCAAACGCTGATGTTAATCGGGTCTTGATTCGCTTGACGCTGCTG | – | – | 1.79 z-score | 1.09 z-score | 1.17 z-score | – | 1.27 z-score
CCGATTAACATCAGGTATTTTACTGATGTTAATCGGGTCTTGATTCGCTTGACGCTGCTG | – | 2.63 z-score | – | 1.93 z-score | 2 z-score | 4.67 z-score | –
CCGATTAACATCAAGGAATTTTCTGATGTTAATCGGGTCTTGATTCGCTTGACGCTGCTG | 1.08 z-score | – | – | 2.26 z-score | 1.18 z-score | 1.93 z-score | –
CCGATTAACATCAAAAAAGTCCGTGATGTTAATCGGGTCTTGATTCGCTTGACGCTGCTG | 1.12 z-score | – | – | 3.69 z-score | 1.4 z-score | 4.7 z-score | –
CCGATTAACATCAGTTTGGGAAATGATGTTAATCGGGTCTTGATTCGCTTGACGCTGCTG | 2.49 z-score | 2.26 z-score | 2.36 z-score | 1.19 z-score | 1.46 z-score | – | –
CCGATTAACATCAAGGGCTTTCCTGATGTTAATCGGGTCTTGATTCGCTTGACGCTGCTG | – | – | – | 3.6 z-score | 1.47 z-score | 2.98 z-score | 1.28 z-score
CCGATTAACATCAGTTGGGAAAATGATGTTAATCGGGTCTTGATTCGCTTGACGCTGCTG | 3.62 z-score | 4.31 z-score | 2.64 z-score | 1.77 z-score | 2.33 z-score | – | –
CCGATTAACATCAGGTGATCACCTGATGTTAATCGGGTCTTGATTCGCTTGACGCTGCTG | – | 2.18 z-score | – | 1.32 z-score | 1.9 z-score | 2.86 z-score | –
CCGATTAACATCAGTTTCCCAAATGATGTTAATCGGGTCTTGATTCGCTTGACGCTGCTG | 2.56 z-score | 3.42 z-score | 2.19 z-score | 1.17 z-score | 1.81 z-score | 1.2 z-score | –
CCGATTAACATCAGAAAATACCATGATGTTAATCGGGTCTTGATTCGCTTGACGCTGCTG | 1.12 z-score | 1.7 z-score | – | 1.58 z-score | 1.63 z-score | 3.11 z-score | –
CCGATTAACATCAAAAAAATTCCTGATGTTAATCGGGTCTTGATTCGCTTGACGCTGCTG | 1.23 z-score | 1.22 z-score | – | 2.87 z-score | 1.79 z-score | 3.84 z-score | –
CCGATTAACATCAGGTTATTCCATGATGTTAATCGGGTCTTGATTCGCTTGACGCTGCTG | – | 2.28 z-score | – | 1.85 z-score | 3.32 z-score | 2.41 z-score | –
CCGATTAACATCACTTCGGGAAATGATGTTAATCGGGTCTTGATTCGCTTGACGCTGCTG | 2.8 z-score | 1.97 z-score | 2.89 z-score | 2.16 z-score | 1.48 z-score | – | –
CCGATTAACATCACCAAAATTCCTGATGTTAATCGGGTCTTGATTCGCTTGACGCTGCTG | – | 1.17 z-score | – | 1.17 z-score | 1.51 z-score | 1.01 z-score | –
CCGATTAACATCAAAAAATTTTCTGATGTTAATCGGGTCTTGATTCGCTTGACGCTGCTG | – | 1.98 z-score | – | 1.49 z-score | 2.15 z-score | 2.72 z-score | –
CCGATTAACATCACCGGAAATTCTGATGTTAATCGGGTCTTGATTCGCTTGACGCTGCTG | 1.22 z-score | 1.39 z-score | – | 2.51 z-score | 2.29 z-score | 1.78 z-score | –
CCGATTAACATCAAAAAATTTCCTGATGTTAATCGGGTCTTGATTCGCTTGACGCTGCTG | – | 1.31 z-score | – | 2.22 z-score | 2.27 z-score | 2.34 z-score | –
CCGATTAACATCAGGAAATAACCTGATGTTAATCGGGTCTTGATTCGCTTGACGCTGCTG | 3.04 z-score | 3.75 z-score | – | 4.91 z-score | 5.04 z-score | 3.31 z-score | –
CCGATTAACATCAATTCCCAAAATGATGTTAATCGGGTCTTGATTCGCTTGACGCTGCTG | 2.17 z-score | 2.29 z-score | 1.45 z-score | 1.31 z-score | 1.25 z-score | 1.29 z-score | –
CCGATTAACATCAGGGAGTACACTGATGTTAATCGGGTCTTGATTCGCTTGACGCTGCTG | – | – | 1.03 z-score | 1.84 z-score | 1.1 z-score | 1.58 z-score | 1.96 z-score
CCGATTAACATCAGAAAGTTTCCTGATGTTAATCGGGTCTTGATTCGCTTGACGCTGCTG | – | – | – | 1.06 z-score | 1.69 z-score | 1.85 z-score | –
CCGATTAACATCAGTTGTCCCGCTGATGTTAATCGGGTCTTGATTCGCTTGACGCTGCTG | 1.89 z-score | – | – | 1.16 z-score | – | – | 1.69 z-score
CCGATTAACATCAGTCCCGCACTTGATGTTAATCGGGTCTTGATTCGCTTGACGCTGCTG | 1.95 z-score | – | – | 2.85 z-score | – | – | 1.61 z-score
CCGATTAACATCAAAATTCCGGGTGATGTTAATCGGGTCTTGATTCGCTTGACGCTGCTG | – | – | 1.33 z-score | 1.67 z-score | 1.74 z-score | 1.53 z-score | –
CCGATTAACATCAGGGGCCGTAATGATGTTAATCGGGTCTTGATTCGCTTGACGCTGCTG | 1.75 z-score | – | – | 2.32 z-score | – | – | 1.66 z-score
CCGATTAACATCAAAAAGTTTCCTGATGTTAATCGGGTCTTGATTCGCTTGACGCTGCTG | – | – | – | 1.68 z-score | 1.42 z-score | 2.43 z-score | –

Source: publication PMC5700166
